This is part of a sample that, as a whole, favours compounds with a hit. Of some 83,000 tested, about 20% had one in any assay.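 48-hour exposure, single concentration, 96-well plates; percent growth endpoint where 0 means no net growth. Active: below 10.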 A number with no mark means an inactive call. Active and inactive are the calls of the source.

The record followed here is PubChem BioAssay (NCI).

Test systems include RPMI-8226 leukemia; OVCAR-8 ovarian; OVCAR-5 ovarian; OVCAR-4 ovarian; SK-OV-3 ovarian; IGROV1 ovarian; OVCAR-3 ovarian; HS 578T breast; NCI/ADR-RES ovarian.
What all share (experiment): NCI-60 one-dose screen, 48 h (100 = growth as untreated, 0 = no growth, -100 = all killed)
Common to all, as to settings: 10 µM unless noted

Turning to `Cc1nn(-c2ccccc2)c(Cl)c1/C=C/C(=O)c1ccc(F)cc1`, the growth in the assay with RPMI-8226 leukemia was -15.6% (active); in the assay on OVCAR-8 ovarian, 86.4%; in the assay on OVCAR-5 ovarian, 97.4%; with OVCAR-4 ovarian, 93.1%; in the assay with SK-OV-3 ovarian, 110%; in the assay on IGROV1 ovarian, 104%. The growth with OVCAR-3 ovarian was 102%; with HS 578T breast it was 114%; in the assay on NCI/ADR-RES ovarian, 93.2%.
Turning to `COc1cc(C2C3=C(COC3=O)N(CCO)c3cc4c(cc32)OCO4)cc(OC)c1OC` (stereo unspecified), the growth in the assay with RPMI-8226 leukemia is 15.2%; in the assay on OVCAR-8 ovarian it was 28.4%; in the assay on OVCAR-5 ovarian it was 27.7%; in the assay with OVCAR-4 ovarian it was 28.5%; in the assay with SK-OV-3 ovarian, -24.2% (active); with IGROV1 ovarian it was 19.1%. The growth is -27.6% (active) in the assay with OVCAR-3 ovarian, -6.37% (active) with HS 578T breast and 27.2% in the assay on NCI/ADR-RES ovarian.
For the compound `COc1ccccc1/C=C1\Oc2cc(OCCN3CCCC3)ccc2C1=O`, the growth was 82.2% with RPMI-8226 leukemia; 91.8% in the assay with OVCAR-8 ovarian; 86.2% in the assay on OVCAR-5 ovarian; 93.9% with OVCAR-4 ovarian; 98.2% in the assay with SK-OV-3 ovarian; 97.3% in the assay on IGROV1 ovarian. For the same compound, the growth was 96.2% with OVCAR-3 ovarian, 80.6% in the assay on HS 578T breast and 90.9% in the assay with NCI/ADR-RES ovarian.
For the compound `CCN1C(=O)N(CC)C2Nn3c(s/c(=C\c4ccc(OC)cc4)c3=O)=NC21` (stereo unspecified), the growth with RPMI-8226 leukemia is 69.8%; with OVCAR-8 ovarian, 67.3%; in the assay with OVCAR-5 ovarian, 83.9%; with OVCAR-4 ovarian, 63.7%; with SK-OV-3 ovarian, 62.7%; in the assay with IGROV1 ovarian, 54.8%. The growth with OVCAR-3 ovarian is 19.2%; with HS 578T breast it was 43.6%; with NCI/ADR-RES ovarian, 44.2%.
As for `CCN(c1ccccc1)S(=O)(=O)c1cc([N+](=O)[O-])ccc1Cl`, the growth was 43.8% in the assay on RPMI-8226 leukemia; 79.8% with OVCAR-8 ovarian; 67.4% with OVCAR-5 ovarian; 25.1% with OVCAR-4 ovarian; 55.3% in the assay on SK-OV-3 ovarian; 54% in the assay on IGROV1 ovarian. For the same compound, the growth in the assay on OVCAR-3 ovarian is 74.7%; in the assay with HS 578T breast, 82%; with NCI/ADR-RES ovarian, 42.2%.
In the case of `Brc1ccc2[nH]cc(-c3cncn3CCc3ccccc3)c2c1`, the growth was 29.7% in the assay with RPMI-8226 leukemia; 66.9% in the assay with OVCAR-8 ovarian; 71% in the assay with OVCAR-5 ovarian; 25.9% in the assay on OVCAR-4 ovarian; 64.9% in the assay with SK-OV-3 ovarian; 76.9% with IGROV1 ovarian. Further, the growth is 36.7% with OVCAR-3 ovarian, 12.8% with HS 578T breast and 49.6% in the assay with NCI/ADR-RES ovarian.
As to `Cn1cc(-c2nc(-c3c[nH]c4c(Cl)nccc34)cs2)c2cc(Br)ccc21`, the growth with RPMI-8226 leukemia is 78.6%; in the assay on OVCAR-8 ovarian, 80.2%; in the assay on OVCAR-5 ovarian, 97.6%; in the assay on OVCAR-4 ovarian, 90.5%; in the assay on SK-OV-3 ovarian, 95.6%; in the assay with IGROV1 ovarian, 102%. For the same compound, the figures for the growth with OVCAR-3 ovarian, in the assay on HS 578T breast and in the assay on NCI/ADR-RES ovarian were 111%, 85.6% and 97.6%, respectively.
For `CN(CCN(C)c1ccc(C(=N)N)cc1)c1ccc(C(=N)N)cc1`, the growth is 46.8% in the assay on RPMI-8226 leukemia; 107% in the assay with OVCAR-8 ovarian; 90.9% with OVCAR-5 ovarian; 98% in the assay on OVCAR-4 ovarian; 140% in the assay with SK-OV-3 ovarian; 26% with IGROV1 ovarian. For the same compound, the growth was 87.9% in the assay on OVCAR-3 ovarian, 108% with HS 578T breast and 104% in the assay on NCI/ADR-RES ovarian.
Regarding `COc1cc(/C=C2\COc3ccc(-c4ccccc4)cc3C2=O)cc(OC)c1`, the growth in the assay with RPMI-8226 leukemia is 3.36% (active); in the assay on OVCAR-8 ovarian it was 56.2%; in the assay on OVCAR-5 ovarian it was 106%; in the assay on OVCAR-4 ovarian, 63.8%; in the assay with SK-OV-3 ovarian it was 108%; with IGROV1 ovarian it was 90.8%. Further, the growth in the assay with OVCAR-3 ovarian is 69%; with HS 578T breast, 92.9%; in the assay on NCI/ADR-RES ovarian, 61%.
`O=C1/C=C/[C@@H](O)[C@@H]2C[C@@H](O)C[C@H]2/C=C/CCC[C@H](CCc2cccc3ccccc23)O1`: the growth in the assay on RPMI-8226 leukemia was 22%; with OVCAR-8 ovarian, 17.7%; in the assay with OVCAR-5 ovarian, 24.6%; in the assay with OVCAR-4 ovarian, 14.4%; with SK-OV-3 ovarian, 18.1%; with IGROV1 ovarian it was 5.72% (active). The growth in the assay with OVCAR-3 ovarian is -48.1% (active); in the assay on HS 578T breast it was 39.5%; with NCI/ADR-RES ovarian, 2.01% (active).
For `Oc1ccc(C2c3ccccc3Oc3ccccc32)c2cccnc12`, the growth was 28.8% in the assay on RPMI-8226 leukemia; 7.16% (active) in the assay with OVCAR-8 ovarian; 44.9% in the assay on OVCAR-5 ovarian; 30.6% in the assay on OVCAR-4 ovarian; 31.4% with SK-OV-3 ovarian; 20.4% with IGROV1 ovarian. Further, the results for the growth in the assay on OVCAR-3 ovarian, in the assay on HS 578T breast and with NCI/ADR-RES ovarian were 56.5%, 77.6% and 7.48% (active), respectively.
Take `O=C1CC(=O)OC(c2ccc([N+](=O)[O-])cc2)O1`: the growth is 14.1% with RPMI-8226 leukemia; 11.6% with OVCAR-8 ovarian; -3.68% (active) in the assay with OVCAR-5 ovarian; 24.6% with OVCAR-4 ovarian; 89.6% with SK-OV-3 ovarian; -59.6% (active) in the assay with IGROV1 ovarian. In addition, the growth in the assay with OVCAR-3 ovarian is -60.6% (active); in the assay on HS 578T breast, 13.1%; with NCI/ADR-RES ovarian, -44.3% (active).
As to `COc1cc(C(=O)Nc2cc3c(cc2Oc2cc(C)cc(C)c2)C(=O)N(C)[C@@H](CC(=O)N(C)O)C(=O)N3)c(Br)c(OC)c1OC`, the growth was -26.2% (active) with RPMI-8226 leukemia; 0.573% (active) with OVCAR-8 ovarian; -18.6% (active) with OVCAR-5 ovarian; -33.3% (active) in the assay with OVCAR-4 ovarian; -0.559% (active) with SK-OV-3 ovarian; -22.5% (active) in the assay with IGROV1 ovarian. The growth in the assay on OVCAR-3 ovarian was -35.5% (active); in the assay on HS 578T breast, -18.1% (active); with NCI/ADR-RES ovarian, 17.9%.
For `Cc1ccc(-c2nc3ccccn3c2/C=C2/C(=O)Nc3cc(Cl)ccc32)cc1`, the growth in the assay on RPMI-8226 leukemia was 93.6%; with OVCAR-8 ovarian, 91.7%; in the assay with OVCAR-5 ovarian, 101%; in the assay with OVCAR-4 ovarian it was 74.7%; with SK-OV-3 ovarian it was 94.4%; in the assay on IGROV1 ovarian, 81.3%. Moreover, the values for the growth in the assay with OVCAR-3 ovarian, with HS 578T breast and with NCI/ADR-RES ovarian were 93.7%, 101% and 27%, respectively.
